From PubChem BioAssay AID743049 (Broad Institute, 2013)
Results with a measured potency or affinity are listed apart. Results filed as inconclusive are left out. Active and inactive are the calls of the source. No rule for the calls is given here.

Assay: PAX8-dependent cell viability loss – plate reader, dry powder, dose response (AID 743049)

Compound	outcome
COc1ccccc1C#Cc1ccc([C@@H]2[C@@H](C#N)N(C(=O)C3CCCCC3)[C@H]2CO)cc1	inactive
Cc1ccccc1CNC(=O)C1CCCN(c2nnc(C)c3c(C)n(-c4ccccc4)nc23)C1 (configuration not stated)	inactive
